Test results reported in PubChem BioAssay (NCI).
This is part of a sample that, as a whole, favours compounds with a hit. Of some 79,000 tested, about 15% had one in any assay. The source made the active and inactive calls. Cut-off read from the data, not from the text of the source: active = growth inhibition above about 70%; inactive = the rest.

Assays:
[1] = NCI Yeast Anticancer Drug Screen. Data for the rad50 strain (AID 155);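 note: 0% = growth of vehicle-only cultures of the same strain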; details: S. cerevisiae rad50 strain growth inhibition; at 50.0 µM; active compounds read high
Outline: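 Compounds were tested on a yeast strain with an engineered DNA damage repair alteration; the reported value is growth inhibition normalised to vehicle treatment.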

[2] = NCI Yeast Anticancer Drug Screen. Data for the mec2-1 strain (AID 157); details: S. cerevisiae mec2-1 strain, at 50.0 µM, active compounds read high
Outline: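 Mutant yeast (mec2-1) grown with compound; growth inhibition relative to vehicle control reported.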

[3] = NCI Yeast Anticancer Drug Screen. Data for the sgs1 mgt1 strain (AID 161);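 note: 0% = growth of cultures given vehicle only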; details: S. cerevisiae sgs1 mgt1 strain, at 50.0 µM, active compounds read high
Outline: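 Percent growth inhibition was derived by comparing compound-exposed mutant yeast with vehicle-exposed cultures. The strain carries alterations in DNA damage repair.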

[4] = NCI Yeast Anticancer Drug Screen. Data for the cln2 rad14 strain (AID 165);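 note: 0% = growth equal to vehicle treated cultures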; details: S. cerevisiae cln2 rad14 strain, at 50.0 µM, active compounds read high
Outline: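 Readout is yeast growth inhibition versus vehicle-treated controls, using a strain with cln2 and rad14 alterations exposed to compound.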

[5] = NCI Yeast Anticancer Drug Screen. Data for the bub3 strain (AID 167); details: S. cerevisiae bub3 mutant strain, at 50.0 µM, active compounds read high
Outline: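 Growth of a checkpoint-deficient yeast mutant is measured after compound exposure. Values represent inhibition relative to vehicle.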

[6] = NCI Yeast Anticancer Drug Screen. Data for the mlh1 rad18 strain (AID 175); details: S. cerevisiae mlh1 rad18 strain growth inhibition; at 50.0 µM; active compounds read high
Outline: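 Genetically defined yeast (DNA repair-deficient) exposed to compounds; growth inhibition determined relative to vehicle.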

Measured: growth inhibition

C=CCOC(=O)Nc1ccc(S(=O)(=O)CC)cc1
inactive: [1] -0.95% | [2] 5.95% | [3] -4.55% | [4] -21.6% | [5] 22.8% | [6] -1.65%

CCOC(=O)COC(=O)C1C(C(N)=O)N(CC(=O)OCC)CCN1CC(=O)OCC (stereo not given)
inactive: [1] 1.85% | [2] 1.9% | [3] -7.9% | [4] -0.85% | [5] -2.45% | [6] 2.25%

O=C(Nc1ccc(Cl)cc1)c1cc2c(cc1Cl)Sc1nccn1S2(=O)=O
inactive: [1] -4.85% | [2] -11.7% | [3] -1.65% | [4] -25.4% | [5] 2.35% | [6] 16.9%

C[n+]1c(-c2ccc(/C=N/NC(=O)C(=O)N/N=C/c3ccc(-c4cn5ccsc5[n+]4C)cc3)cc2)cn2ccsc21
active: [1] 85.5% | [2] 88% | [3] 86.8% | [4] 76.6% | [5] 88.7% | [6] 86.5%

COc1ccc(/C=C/C(=O)C(C)(CN(C)C)CN(C)C)cc1
inactive: [1] 0.95% | [2] -13.8% | [3] 4.95% | [4] 6.85% | [5] -11.2% | [6] 11.8%

CCOc1ccc(NC(=O)C(Br)C(Br)C(=O)O)cc1 (stereo not given)
active: [1] 85.7% | [2] 98.5% | [3] 96.8% | [4] 95.4% | [5] 98.5% | [6] 94.6%

CCCCCCCCCSCCS
inactive: [1] -14.1% | [2] 7.4% | [3] 2% | [4] -16.2% | [5] -19.4% | [6] -22.2%

O=C1NC2Cc3ccccc3C(C2)O1 (stereo not given)
inactive: [1] 2.8% | [2] -0.9% | [3] 1.85% | [4] -1.95% | [5] 15.9% | [6] 11.8%

Cn1c(=O)n2n(c1=O)[C@@H](c1ccccc1)[C@H]2c1ccccc1
inactive: [1] 29.8% | [2] -45.4% | [3] -9.85% | [4] -5.85% | [5] 20.2% | [6] -59.3%

COc1cc2c(cc1O)CN1Cc3c(ccc(OC)c3O)C2C1 (stereo not given)
inactive: [1] -16% | [2] -14.4% | [3] -1.8% | [4] -1.15% | [5] -11.5% | [6] 0.65%

O=C(OCCN1CCOCC1)c1cc2ccccc2oc1=O
inactive: [1] 1.8% | [2] 2.65% | [3] 6.35% | [4] -45.7% | [5] -0.2% | [6] -2.65%

CCOc1cc2c(cc1O)/C(=N\O)C[C@@H]1[C@@H]2CC[C@]2(C)[C@@H](O)CC[C@@H]12
inactive: [1] 31.6% | [2] 13% | [3] 57.2% | [4] 20.6% | [5] 24.2% | [6] -9.15%

C1=Nc2ccccc2/C1=C/C=C/c1ccccc1
inactive: [1] 24.6% | [2] 31.6% | [3] 28.3% | [4] 10.2% | [5] 41.5% | [6] 21.8%

Cc1cccc2c1C(=O)OC2(c1cccc2ccccc12)c1cccc2ccccc12
inactive: [1] -16.4% | [2] 3.9% | [3] 4.5% | [4] -15.7% | [5] 0% | [6] 1.6%

C=CCC1=C(C)C(OC(=O)/C=C/c2ccco2)CC1=O (stereo not given)
inactive: [1] 10.3% | [2] -5.2% | [3] 8.6% | [4] -5.5% | [5] 30.3% | [6] -0.2%

CC(=O)Nc1ccc(S(=O)(=O)CO)cc1
inactive: [1] 19.4% | [2] 16.9% | [3] 19.6% | [4] 6.55% | [5] -0.3% | [6] 16.8%

COC(=O)Cc1cc(=O)c2cc(C)ccc2[nH]1
inactive: [1] 0.9% | [2] 3.6% | [3] -2.7% | [4] -29.6% | [5] -13.9% | [6] -1.15%

CCSc1nnc2c(-c3ccccc3)n[nH]c2n1
inactive: [1] -0.75% | [2] -0.05% | [3] -21.8% | [4] -25.9% | [5] -27.6% | [6] -12.1%

COc1ccc(N(C(=O)Nc2ccc(Cl)c(Cl)c2)c2ccccc2)cc1
inactive: [1] -32.1% | [2] -28.4% | [3] -19.2% | [4] -1.45% | [5] 14.3% | [6] -10.4%

NCCCCN(CCCN)Cc1ccccc1
inactive: [1] -4.8% | [2] -1.25% | [3] -17.1% | [4] 11.6% | [5] -4% | [6] -58.9%

CN(N=O)c1c([N+](=O)[O-])cc2c(c1[N+](=O)[O-])Cc1ccccc1-2
inactive: [1] 0.4% | [2] -4.3% | [3] -8.8% | [4] 17.6% | [5] 14.7% | [6] 19.4%

CCCCCCCCN(c1ccc(C(=O)NC(CCC(=O)OCC)C(=O)OCC)cc1)S(=O)(=O)c1ccc(C)cc1 (stereo not given)
inactive: [1] -14.6% | [2] -4.5% | [3] -18.9% | [4] -24.6% | [5] -3.6% | [6] -12.2%

CCC(=O)OC1CCC2(C)C(=CCC3C2CCC2(C)C(C(C)CCCC(C)C)CCC32)C1 (stereo not given)
inactive: [1] 3.1% | [2] 7.6% | [3] -20.6% | [4] 4.45% | [5] -0.8% | [6] -12.2%

Cc1cn(C)c2c1-c1oncc1CC2
inactive: [1] -4.3% | [2] -14.7% | [3] 5.4% | [4] -7% | [5] -35.3% | [6] 2.3%

CN1CCC(O)(c2ncc(Br)c3ccccc23)CC1
inactive: [1] 17.1% | [2] -7.8% | [3] 24.9% | [4] 10.8% | [5] 11.2% | [6] 39.6%

O=C(COCC(=O)N/N=C/c1c(O)ccc2ccccc12)N/N=C/c1c(O)ccc2ccccc12
inactive: [1] -2% | [2] -13% | [3] -5.25% | [4] -8.25% | [5] -1% | [6] 6.9%

CCC(=O)[C@@]1(OC(C)=O)CC[C@H]2[C@@H]3CCC4=CC(=O)CC[C@]4(C)[C@H]3CC[C@@]21C
inactive: [1] 28.1% | [2] 17.5% | [3] 30.9% | [4] 36.7% | [5] 26.9% | [6] 16%

O=C1OC(=C(Cl)Cl)C2C3c4ccccc4C(c4ccccc43)C12 (stereo not given)
inactive: [1] 21.9% | [2] 21.6% | [3] -1.5% | [4] 8.75% | [5] 2.7% | [6] 18.2%

O=S(=O)(NOCCCCONS(=O)(=O)c1ccccc1)c1ccccc1
inactive: [1] 27.6% | [2] 17.6% | [3] 11.2% | [5] 26.3% | [6] -6.15%
active: [4] 92.1%

Cc1c(-c2ccccc2)c(-c2ccccc2)c(C)c(-c2ccc3c(c2)CCCC3)c1-c1ccccc1
inactive: [1] -15% | [2] -3.35% | [3] -33.2% | [4] 1.75% | [5] 22.2% | [6] -16.7%

COC(=N)/C(C#N)=N/C1OCC(O)C(O)C1O (stereo not given)
inactive: [1] 5.65% | [2] -21.1% | [3] 2.15% | [4] -31.6% | [5] 0.35% | [6] 0.45%

CC1(C)OC2OC(C3COS(=O)O3)C(Cl)C2O1 (stereo not given)
inactive: [1] -2% | [2] 2.45% | [3] -1.4% | [4] -48.8% | [5] -0.7% | [6] 8.6%

O=[N+]([O-])c1ccc(N/N=C\C2CC=C3c4ccccc4CCC3C2/C=N\Nc2ccc([N+](=O)[O-])cc2[N+](=O)[O-])c([N+](=O)[O-])c1 (stereo not given)
inactive: [1] 0.75% | [2] 3.1% | [3] -15.1% | [4] -9.7% | [5] -3.3% | [6] -5.85%

O=C(Nc1ccccc1C(=O)N/N=C/c1cccc(O)c1)c1ccccc1
inactive: [1] 9.5% | [2] 24.8% | [3] 12.9% | [4] -20% | [5] 34.5% | [6] 4.55%

O=C(NCc1ccccc1)NCN1CCOCC1
inactive: [1] 20.7% | [2] -0.85% | [3] 5.15% | [4] 0.45% | [5] 5.65% | [6] -11.3%

CC1CC(C#N)=C2NCCCCN2C1=O (stereo not given)
inactive: [1] -21.6% | [2] -44.8% | [3] -2.25% | [4] 3.65% | [5] -7.9% | [6] -14.3%

N/C(=N\OC(=O)NC(Cl)=C(Cl)Cl)c1ccc(Cl)cc1
inactive: [1] -18.9% | [2] -34.4% | [3] 7.4% | [4] 16.7% | [5] -13.9% | [6] -7.95%

Cn1c(=O)c2c(nc3n(C)c(=O)c4ccccc4n23)n(C)c1=O
inactive: [1] 64.7% | [2] 32.8% | [3] -8.15% | [4] 7.3% | [5] 5.45% | [6] 45.6%

NCC1OC(OC2C(CO)OC(OC3C(O)C(N)CC(N)C3OC3OC(CO)C(O)C(O)C3N)C2O)C(N)C(O)C1O (stereo not given)
inactive: [1] 33.8% | [2] -18.1% | [3] 1.85% | [4] 1.4% | [5] 27.6% | [6] 33.7%

C[N+]1(Cc2ccccc2)CCC(=O)CC1
inactive: [1] 4.05% | [2] -12.9% | [3] -7.1% | [4] -13.1% | [5] 10.9% | [6] -13.8%
